Test results published in PubChem BioAssay (NCATS).
Records with an inconclusive call do not appear. A call without a number means that no potency is given here. Activity calls are given as the source filed them. The call rests on the fitted dose curve; in most records, active means well fitted inhibition curve with a large enough effect; inconclusive means small, poorly fitted or top-dose-only effect, or effect the other way; inactive means no such curve, though single readings can be large or run the other way.

Assay: High Content Imaging Cell-Based qHTS for Inhibitors of the mTORC1 Signaling Pathway in MEF Cells (AID 2667)
Conditions: series mostly up to 38.3 µM
Text: NIH Molecular Libraries Probe Production Centers Network [MLPCN]
NIH Chemical Genomics Center [NCGC]
Assay Submitter (PI): Blenis, John; Hoffman, Greg; Harvard University
NCGC Assay Overview: The mammalian target of rapamycin (mTOR) is an intracellular serine/threonine kinase Aberrant regulation of mTOR signaling plays a causative role in a number of human diseases, including cancer, benign tumors such as lymphangioleiomyomatosis (LAM) and Tuberous Sclerosis Complex (TSC), and metabolic diseases such as diabetes and obesity. This project aims to identify inhibitors of ribosomal protein S6 (rpS6) phosphorylation. The phosphorylation of rpS6 is a key event downstream of mTOR activation. The assay uses a phospho-specific antibody of phospho-rpS6 to detect inhibitors of mTOR activation. Mutations in the Tsc1 and Tsc2 genes are the underlying genetic lesions responsible for TSC, causing constitutive activation of the mTORC1 pathway and leading to profound effects on cell metabolism. Aberrant metabolism in cancer has recently received significant attention as a target to develop therapeutic agents in the treatment of cancer.1 As Tsc2-/- cells have lost the ability to respond to energy and growth factor deprivation, these cells are unable to properly down regulate cellular biosynthetic processes in response to metabolic stress, and are thus extremely sensitive to glucose deprivation-induced death.2 A central goal of this project is to explore the unique cell survival and metabolic properties of cells with Tsc1 or Tsc2 by screening for compounds that selectively target the Tsc2-/- MEFs by screening both Tsc2-/- and WT MEF cell lines. We hope to better understand these aspects of TSC physiology in order to exploit them for therapeutic benefit.
NCGC IN Cell Assay Protocol:
For quantitative high throughput analysis of mTORC1 signaling, we developed a cell-based assay for immuno-fluorescence based detection of rpS6 phosphorylation on the Acumen Explorer that will be used a platform for the primary small molecule screen. Mouse embryonic fibroblasts (MEFs) are cultured in 1536-well plates using DMEM + 10% FBS. Twenty-four hrs after plating, test compounds (solubilized in DMSO) are delivered and incubated with the cells for 24 hrs at 37 degree Celsius. Following the incubation, media with compound is aspirated and the cells are fixed in 4% paraformaldehyde (PFA) containing PBS + 0.2% TX-100. Next, PFA is aspirated, cells are washed two times with PBS plus 0.2% TX-100 and the cells are blocked for 1 hr at room temperature (blocking buffer: LiCOR Blocking Buffer plus 0.2% TX-100). This is followed by aspiration and staining with Alexa-488 conjugated-phospho-rpS6 Ser235/236 antibody for 2 hours at room temperature (Cell Signaling Technology # 4803, 1:50 dilution in blocking buffer). Cells are washed two times with PBS plus 0.2% TX-100, and stained with 10 uM propidium iodide (PI) for 20-25 minutes for cell number measurement (1:500 dilution of Hoescht staining is also added for IN Cell imaging). Active wells which are selected (based on Acumen results) are imaged on the IN Cell 1000 (GE Healthcare) using the D360/40X and HQ480/40X excitation filters for the Hoechst and Alexa-488 cytoplasmic stains, respectively. The fluorescence emission filters used were HQ460/40M and HQ535/50M for the Hoechst and Alexa-488 cytoplasmic stains, respectively. The normalized phospho-S6 staining is calculated as the ratio of […] for the single concentration rapamycin control ([…] nM) and DMSO columns. […] Inhibition of the pathway is defined based on the normalized phospho-S6 intensity in rapamycin treated cells. Each treatment is reported as the % positive cells in the well, where thresholds are defined by selecting wells with the highest and lowest signal and differentiating between the % non-active and % active populations. […]
Potency means the concentration at half of the fitted maximal effect.

Compound | Potency
O=C(CCNNC(=O)c1ccncc1)NCc1ccccc1 | inactive
C(=C\c1ccccc1)/CN1CCN(C(c2ccccc2)c2ccccc2)CC1 | inactive
CCNC(=O)N1CCN(CCCC(c2ccc(F)cc2)c2ccc(F)cc2)CC1 | inactive
COCCCC/C(=N\OCCN)c1ccc(C(F)(F)F)cc1 | inactive
CCN(Cc1ccncc1)C(=O)C(CO)c1ccccc1 (stereo not given) | inactive
CSc1ccc(C(=O)c2[nH]c(=O)[nH]c2C)cc1 | inactive
CC(C)NNC(=O)c1ccncc1 | inactive
COCC(=O)O[C@]1(CCN(C)CCCc2nc3ccccc3[nH]2)CCc2cc(F)ccc2[C@@H]1C(C)C | 10.4 µM (active)
O=C(O)CP(=O)(O)O | inactive
C[C@]12CCC(=O)C=C1CC[C@@H]1[C@@H]2CC[C@@]2(C)[C@H]1CC[C@]2(O)C(=O)CO | inactive
COC(=O)[C@H]1[C@H]2C[C@@H]3c4[nH]c5cc(OC)ccc5c4CCN3C[C@H]2C[C@@H](OC(=O)c2cc(OC)c(OC)c(OC)c2)[C@@H]1OC | inactive
CN(C)C(=O)Oc1ccc[n+](C)c1 | inactive
CCN1CCC[C@H]1CNC(=O)c1c(O)c(Cl)cc(Cl)c1OC | inactive
O=C(O)CN(CCN(CC(=O)O)CC(=O)O)CCN(CC(=O)O)CC(=O)O | inactive
CCN(CC)CCNC(=O)c1cc(S(C)(=O)=O)ccc1OC | inactive
Brc1c(NC2=NCCN2)ccc2nccnc12 | inactive
Cc1cc(C)c(/C=C2\C(=O)Nc3ccccc32)[nH]1 | inactive
CC(=O)[C@]1(O)Cc2c(O)c3c(c(O)c2[C@@H](O[C@H]2C[C@H](N)[C@H](O)[C@H](C)O2)C1)C(=O)c1ccccc1C3=O | 0.414 µM (active)
NC(=O)N1c2ccccc2C=Cc2ccccc21 | inactive
Cc1cccc(C)c1NC(=O)C(C)N (stereo not given) | inactive

Compound | Potency
CN/C(=C\[N+](=O)[O-])NCCSCc1ccc(CN(C)C)o1 | inactive
Cc1nc2c([nH]1)c(=O)n(C)c(=O)n2Cc1ccco1 | inactive
NC(Cc1ccc(Cl)cc1)C(=O)O (stereo not given) | inactive
C[N+](C)(C)CCOC(N)=O | inactive
CN(C)CC[C@@H](c1ccc(Br)cc1)c1ccccn1 | inactive
OCCN1CCN(CC/C=C2/c3ccccc3Sc3ccc(C(F)(F)F)cc32)CC1 | inactive
COc1ccc2c(c1OC)C(=O)O[C@@H]2[C@H]1c2c(cc3c(c2OC)OCO3)CCN1C | inactive
CCN(CC)CCOCCOC(=O)C1(c2ccccc2)CCCC1 | inactive
CCO/C([O-])=N/c1c[n+](N2CCOCC2)no1 | inactive
CN1C(=O)CC[C@H]1c1cccnc1 | inactive
COc1ccc([C@@H]2Sc3ccccc3N(CCN(C)C)C(=O)[C@@H]2OC(C)=O)cc1 | inactive
C[N+](C)(C)CCCCCCCCCC[N+](C)(C)C | inactive
NC(=O)c1cn(Cc2c(F)cccc2F)nn1 | inactive
CCCCNC(=O)NS(=O)(=O)c1ccc(C)cc1 | inactive
CC(=O)OC(C)C[N+](C)(C)C (stereo not given) | inactive
CN(C)[C@@H]1C(=O)C(C(N)=O)=C(O)[C@@]2(O)C(=O)C3=C(O)c4c(O)ccc(Cl)c4[C@@H](O)[C@H]3C[C@@H]12 | inactive
C=CCc1ccccc1OCC(O)CNC(C)C (stereo not given) | inactive
FC(F)(F)c1ccccc1-n1ccnc1 | inactive
CCOC(=O)c1cnc2c(cnn2CC)c1NN=C(C)C | inactive
CC(=O)Nc1nnc(S(N)(=O)=O)s1 | inactive
